Experimental data: PubChem BioAssay (NCATS)
Records with an inconclusive call do not appear. Calls of active or inactive are those of the source. The call rests on the fitted dose curve; in most records, active means well fitted inhibition curve with a large enough effect; inconclusive means small, poorly fitted or top-dose-only effect; inactive means flat fitted curve, though single readings scatter.

Experiments:
Experiment in all cases: qHTS profiling for inhibitors of Plasmodium falciparum proliferation (AID 504749); further: nearly all actives have a fitted effect of over 60% in size
Conditions in all cases: P. falciparum in erythrocytes, SYBR Green DNA, 72 h; series mostly up to 28.7 µM
CP256 = system: CP256
Outline: (§1)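 Readout was DNA-dye fluorescence from lysed cultures, ex 485/em 535 nm. Parasitized red cells had grown 72 h with compound; data scaled between 0.29 uM artemisinin and DMSO wells and corrected using vehicle-only plates.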

CP260 = system: CP260
Outline: as §1

CP262 = system: CP262
Outline: as §1

CP265 = system: CP265
Outline: as §1

CP268 = system: CP268
Outline: as §1

CP269 = system: CP269
Outline: as §1

CP297 = system: CP297
Outline: as §1

CP305 = system: CP305
Outline: as §1

CP315 = system: CP315
Outline: as §1

CP325 = system: CP325
Outline: as §1

CP329 = system: CP329
Outline: as §1

DFO2036 = system: DFO2036
Outline: as §1

DIV14 = system: DIV14
Outline: as §1

DIV17 = system: DIV17
Outline: as §1

DIV30 = system: DIV30
Outline: as §1

Dd2 = system: Dd2
Outline: as §1

ECU = system: ECU
Outline: as §1

FAB9 = system: FAB9
Outline: as §1

HB3 = system: HB3
Outline: as §1

JCK = system: JCK
Outline: as §1

P93_24 = system: P93_24
Outline: as §1

P94_40 = system: P94_40
Outline: as §1

PAD = system: PAD
Outline: as §1

PC15 = system: PC15
Outline: as §1

PC26 = system: PC26
Outline: as §1

PC49 = system: PC49
Outline: as §1

SC27B = system: SC27B
Outline: as §1

TAB113 = system: TAB113
Outline: as §1

Measured: Potency

C=C1C(=O)O[C@@H]2[C@@H]1CC/C(C)=C\CC[C@@]1(C)O[C@H]21
inactive: all assays above
